# Source: the supplement of paper PMC11026393
# System: H1299
# Experiment: difference in mean normalized H2B-mRuby nuclear fluorescence intensity relative to DMSO control (normalized intensity difference (DMSO = 0)); higher = stronger increase in transgene reporter fluorescence
# Conditions: 24 h
# Experimental: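 Cancer cell lines stably expressing H2B-mRuby2 from a lentiviral PGK promoter were treated with each drug for 24 h and imaged on a Leica DMI8 (ex 541-551 / em 565-605 nm). Nuclei were segmented in CellProfiler. The value is the difference in mean per-nucleus normalized H2B-mRuby intensity versus DMSO-treated cells (about 3 repeats x 4 fields). Doxorubicin is itself fluorescent. Dasatinib is in nM.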
structure (smiles),measurement,setting,value
C[C@@H](Oc1cc(-c2cnn(C3CCNCC3)c2)cnc1N)c1c(Cl)ccc(F)c1Cl (concentration unit: uM),difference,concentration: 0.25,0.0337
same,difference,concentration: 1,-0.111
same,difference,concentration: 2.5,-0.0387
same,difference,concentration: 5,0.194
same,difference,concentration: 10,0.228
COc1cc2ncnc(Nc3ccc(F)c(Cl)c3)c2cc1OCCCN1CCOCC1 (concentration unit: uM),difference,concentration: 1,-0.0187
same,difference,concentration: 2.5,0.0302
same,difference,concentration: 5,-0.00342
same,difference,concentration: 10,0.0329
same,difference,concentration: 20,0.0679
C[C@@H]1C[C@H](N)C[C@H](c2ccncc2NC(=O)c2ccc(F)c(-c3c(F)cccc3F)n2)C1,difference,concentration: 1,0.00842
same,difference,concentration: 2.5,0.0956
same,difference,concentration: 5,0.0409
same,difference,concentration: 10,0.137
same,difference,concentration: 25,0.227
O=c1[nH]cc(F)c(=O)[nH]1 (concentration unit: uM),difference,concentration: 1,-0.0723
same,difference,concentration: 2.5,-0.0395
same,difference,concentration: 5,-0.107
same,difference,concentration: 10,-0.0707
same,difference,concentration: 25,-0.0709
COC1=C2C[C@@H](C)C[C@H](OC)[C@H](O)[C@@H](C)/C=C(\C)[C@H](OC(N)=O)[C@@H](OC)/C=C\C=C(/C)C(=O)NC(=CC1=O)C2=O (concentration unit: nM),difference,concentration: 5,-0.0197
same,difference,concentration: 25,0.305
same,difference,concentration: 50,0.532
same,difference,concentration: 100,0.567
same,difference,concentration: 500,0.435
Cn1c(=O)n(-c2ccc(C(C)(C)C#N)cc2)c2c3cc(-c4cnc5ccccc5c4)ccc3ncc21 (concentration unit: nM),difference,concentration: 10,0.158
same,difference,concentration: 50,0.191
same,difference,concentration: 100,0.157
same,difference,concentration: 250,0.0684
same,difference,concentration: 500,0.0286
Cc1nc(Nc2ncc(C(=O)Nc3c(C)cccc3Cl)s2)cc(N2CCN(CCO)CC2)n1 (concentration unit: nM),difference,concentration: 25,-0.00395
same,difference,concentration: 100,0.0114
same,difference,concentration: 250,0.0693
same,difference,concentration: 1000,0.167
same,difference,concentration: 2500,0.163
COC(=O)c1ccc([C@H]2c3[nH]c4ccccc4c3C[C@H](C(=O)OC)N2C(=O)CCl)cc1 (concentration unit: nM),difference,concentration: 25,0.0419
same,difference,concentration: 100,0.0844
same,difference,concentration: 250,0.00407
same,difference,concentration: 500,0.231
same,difference,concentration: 1000,0.121
